Experimental data from PubChem BioAssay (NCATS).
Activity calls are given as the source filed them. Calls follow the shape of the dose curve; as a rule, active = well fitted curve in the direction sought with a large enough effect; inconclusive = small, poorly fitted or top-dose-only effect, or another doubt; inactive = no such curve, though single readings can be large or run the other way.

assay: Cellular Toxicity (caspase-3) HUV-EC-C (AID 656); conditions: HUV-EC-C cells, caspase-3 activation (apoptosis), vehicle = 0, 100 µM tamoxifen = 100%; series mostly up to 92.2 µM
Source text: NIH Chemical Genomics Center [NCGC]
NIH Molecular Libraries Screening Centers Network [MLSCN]
National Institutes of Environmental Health Sciences [NIEHS]
National Toxicology Program [NTP]
We have developed a 1536-well cell-based assay for quantitative high throughput screening (qHTS) against a number of cell lines to determine in vitro caspase 3/7 of small molecules. This particular assay uses the HUV-EC-C cell line which is derived from normal human vascular endothelial cells.
NCGC Assay Protocol Summary:
The Caspase-Glo 3/7 assay (Promega) is a homogeneous method to measure caspase-3 and caspase-7 activities in cultured cells. The quantitation of caspase 3/7 activity is based on the cleavage of a peptide-aminoluciferin substrate. After caspase cleaves the substrate the free aminoluciferin is liberated and serves as the substrate of luciferase, which generates the light. The luminescent signal is proportional to amount of caspase 3/7 activity present.
Using the Caspase-Glo 3/7 assay, the amount of caspase 3/7 activity was measured in the HUV-EC-C cell line with complete culture medium following compound treatment for 16 hours. The assay was performed in opaque white 1536-well plates. In the screen, tamoxifen and doxorubicin were used as positive controls. Library compounds were measured for their ability to cause the activation of caspase 3/7 in the cell line, as reflected by an increase in luminescence signal, in a concentration-dependent manner. Data were normalized to the controls for basal activity (DMSO only) and 100% stimulation (100 uM tamoxifen). AC50 values were determined from concentration-response data modeled with the standard Hill equation.
qHTS protocol for caspase 3/7 assay in HUV-EC-C cell line
[Step] [Parameter] [Value] [Description]
1. Reagent; 5 uL; 1000 HUV-EC-C cells/well
2. Time; 5 hr; 37 °C incubation
4. Controls; 23 nL; Tamoxifen 0.23 uM to 100 uM & doxorubicin 7.0 pM to 100 uM
5. Time; 16 hr; 37 °C incubation
6. Reagent; 5 uL; Caspase-Glo 3/7 reagent
7. Time; 20 min; Room Temperature
8. Detection; Luminescence; Viewlux plate reader
Keywords: caspase 3/7, apoptosis, HUV-EC-C cell line, luminescence, NTPHTS, NTPHTS_NCGC, NIEHS, EPA, DSSTox, MLSMR, MLSCN, NIH Roadmap, qHTS, NCGC

Row | SMILES | outcome
1 | Cc1ncc([N+](=O)[O-])n1CCO | inactive
2 | N=C(N)c1ccc(OCCCCCOc2ccc(C(=N)N)cc2)cc1 | inactive
3 | Cc1ccnc2c1NC(=O)c1cccnc1N2C1CC1 | inactive
4 | NC(N)=NC(N)=NCCc1ccccc1 | inactive
5 | O=C(N[C@H](CO)[C@H](O)c1ccc([N+](=O)[O-])cc1)C(Cl)Cl | inactive
6 | Cc1nnc(NS(=O)(=O)c2ccc(N)cc2)s1 | inactive
7 | COc1ccc2cc3[n+](cc2c1OC)CCc1cc2c(cc1-3)OCO2 | inactive
8 | C[C@]12C=CC(=O)C=C1CC[C@@H]1[C@@H]2C(=O)C[C@@]2(C)[C@H]1CC[C@]2(O)C(=O)CO | inactive
9 | CC(=O)[C@H]1CC[C@H]2[C@@H]3CCC4=CC(=O)CC[C@]4(C)[C@H]3CC[C@]12C | inactive
10 | Cc1noc(NS(=O)(=O)c2ccc(N)cc2)c1C | inactive
11 | CC[C@H](C)C(=O)O[C@H]1C[C@@H](C)C=C2C=C[C@H](C)[C@H](CC[C@@H]3C[C@@H](O)CC(=O)O3)[C@H]21 | inactive
12 | Cc1cc(NS(=O)(=O)c2ccc(N)cc2)no1 | inactive
13 | NNC(=O)c1ccncc1 | inactive
14 | CCc1cc(C(N)=S)ccn1 | inactive
15 | O=C(O)c1cc(=O)[nH]c(=O)[nH]1 | inactive
16 | CC1=NN(c2ccccc2)C(=O)C1 | inactive
17 | CC(=O)Oc1ccccc1C(=O)Nc1ncc([N+](=O)[O-])s1 | inactive
